The record followed here is PubChem BioAssay (NCI).

The panel holds about 83,000 compounds, 20% with a hit somewhere; the sample as a whole holds those more often.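 Cells were grown in 96-well plates and exposed to the test compound at a single concentration for 48 hours; results are reported as percent growth, with values below 10 considered active.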 The source made the active and inactive calls.

The subject of this assay is HL-60(TB) leukemia. Kind of assay: NCI-60 one-dose screen, 48 h (100 = growth as untreated, 0 = no growth, -100 = all killed). The note with it: 10 µM unless noted.
Take `COC(=O)CC[C@@H](C)[C@H]1CC[C@H]2C3CC[C@@H]4C[C@@H]5CC[C@]4(C)[C@@]3(O5)[C@H](Br)[C@@H](Br)[C@]12C` (some centres undefined): the growth is 81.2% (inactive).
As to `Cc1cc(=O)cc(C)n1-c1ccccc1`, the growth is 103% (inactive).
For `COc1ccc(-c2n[nH]nc2-c2cc(OC)c3c(c2)OCO3)cc1`, the growth is -38.2% (active).
For `O=C(O)c1ccc(-n2cc(/C=N/Nc3ccc(F)cc3)c(-c3cccc(C(F)(F)F)c3)n2)cc1`, the growth was 34.3% (inactive).
In the case of `COc1ccc2nc3cc(Cl)ccc3c(NC(=O)CSc3ccc(Cl)cc3)c2c1`, the growth is -50.7% (active).
As for `C=CCN=c1sc(-c2ccc3ccccc3c2)cn1NC(=O)c1cc2ccc1CCc1ccc(cc1)CC2`, the figure is 49.2% (inactive); as for `CNC(=O)c1cc(Oc2ccc(NC(=O)Nc3ccc(Cl)c(C(C)(C)C)c3)c(F)c2)ccn1`, 46.7% (inactive); as for `NC1=CC(=O)C(=O)c2cccnc21`, 106% (inactive).
For the compound `COC(=O)CNC(=O)[C@]12CCC(C)(C)C[C@H]1C1=CC[C@@H]3[C@@]4(C)Cc5c([nH]c6ccccc56)C(C)(C)[C@@H]4CC[C@@]3(C)[C@]1(C)CC2`, the growth was 76.9% (inactive).
In the case of `CO[C@H](C(=O)[C@@H](O)[C@@H](C)O)[C@@H]1Cc2cc3cc(O[C@H]4C[C@@H](O[C@H]5C[C@@H](O)[C@H](O)C(C)O5)[C@H](O)C(C)(O)O4)cc(O)c3c(O)c2C(=O)[C@H]1O[C@H]1C[C@@H](O[C@H]2C[C@@H](O[C@H]3C[C@@H](OC)[C@H](O)C(C)O3)[C@@H](O)C(C)O2)[C@H](O)C(C)O1` (some centres undefined) it was 71% (inactive); in that of `O=C(Nc1ccccc1F)Nc1ccccc1Cl`, 52% (inactive); in that of `CCCC[N+](C)(N)CCCC`, 104% (inactive).
In the case of `O=c1c2c3c(sc2n2c(-c4cc(-c5ccccc5)no4)nnc2n1Cc1ccccc1)CCCC3`, the growth is 72.8% (inactive).
Regarding `O=c1oc2ccc(Cl)cc2cc1-c1cs/c(=N/N=C\c2ccc(Cl)cc2)n1/N=C/c1ccc(Cl)cc1`, the growth is 95.1% (inactive).
With `Nc1nc(-c2ccccc2Cl)cc(-c2ccc(Cl)cc2Cl)n1`, the growth is 51.4% (inactive).
In the case of `Cc1cc(N(CCCNc2ccnc3cc(Cl)ccc23)Cc2ccco2)nc(Cl)n1` it was 17.5% (inactive).
Regarding `C=C(C)[C@@H]1CCC[C@]2(C(=O)O)CC[C@]3(C)[C@@H](CC[C@@H]4[C@@]5(C)C/C(=C/c6ccncc6)C(=O)C(C)(C)[C@@H]5CC[C@]43C)[C@@H]12`, the growth was -5.12% (active).
On to `COc1ccc(-c2c(-c3cc(OC)c4c(c3)OCO4)noc2N)cc1`, for which the growth is -7.49% (active).
In the case of `COc1cc(N2C(=O)[C@H](Cl)C2c2ccc(SC)cc2)cc(OC)c1OC` (some centres undefined), the growth is -36.1% (active).
Regarding `COc1ccc2[nH]cc(/C=C3/C(=O)Nc4ccc(F)cc43)c2c1`, the growth was 96.6% (inactive).
Take `NC(=O)NCCO`: the growth was 109% (inactive).
Consider `O=S(=O)(NCCNc1nccc(-c2c(-c3cccc(F)c3)nc3occn23)n1)c1ccc(C(F)(F)F)cc1`, for which the growth was 106% (inactive).
As to `OCC1OC(n2ccc3c2ncn2ncnc32)C(O)C1O` (centres undefined), the growth is -14.4% (active).
As for `c1cc(OCCN2CCCC2)ccc1CNc1ccc2nc(CCC3CCCCC3)[nH]c2c1`, the figure is -4.69% (active); as for `O=C(N=Nc1c(O)[nH]c2ccccc12)Nc1ccc(Cl)cc1`, 38.9% (inactive).
In the case of `CCOC(=O)Cn1c(-c2nonc2NC(=O)c2ccccc2F)nc2ccccc21` it was 35.1% (inactive).
As for `CC1=C(C)C(=O)OC([C@](C)(O)[C@]2(O)CC[C@@]3(O)[C@@H]4C[C@H]5O[C@]56CC=CC(=O)[C@]6(C)[C@H]4CC[C@]23COC(=O)c2ccc(C)o2)C1` (some centres undefined), the figure is -22.6% (active).
Take `CCC(C)N(c1ccc(Cl)cc1)c1nc(-c2ccc(Br)cc2)cs1` (centres undefined): the growth is 100% (inactive).
Take `O=C(O)c1ccccc1Oc1cc(-c2ccco2)nc(OCCN2CCOCC2)n1`: the growth is 105% (inactive).
`CC(C)=CC/C=C(/C)[C@H]1CC[C@]2(C)[C@@H]1CC[C@@H]1[C@@]3(C)CCCNC(C)(C)[C@@H]3CC[C@]12C`: the growth was -35.8% [100 µM] (active).
On to `C=CC(=O)Nc1ccc2ncnc(Nc3cccc(NS(=O)(=O)CCC)c3Cl)c2c1`, for which the growth was 80.7% (inactive).
Consider `Cc1ccc(C(=O)c2ccc(CC(=O)N/N=C/c3cccc(O)c3O)n2C)cc1`, for which the growth was 4.13% (active).
Take `NC(=O)c1cccc(N2Cc3ccccc3OC3=C2C(=O)c2c(O)ccc(O)c2C3=O)c1`: the growth was -46.3% (active).
`CN1CCN(CC(=O)Nc2nc3c(s2)Nc2cc(Cl)c(Cl)cc2NC3=O)CC1`: the growth was 81.9% (inactive).
